Assay results as given in PubChem BioAssay AID1159580 (chemical genetic matrix, 2015).
The campaign covered roughly 5,500 compounds. About 2,000 (36%) were called active. Inconclusive results (about 18%) are left out. Cut-off read from the data, not from the text of the source: active = normalized growth mostly below about 0.91 (no sharp cut-off); inconclusive = no clear call, values can overlap the other calls; inactive = mostly above about 0.92. The list shows a part of the results.

Assay: chemical genetic growth profiling, strain panel (AID 1159580);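 note: tested at 20 µM; growth read once vehicle control cultures reached saturation at 30 °C; 1 = growth at the plate median or of vehicle wells; lower values mean less growth of the strain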
Conditions: growth OD
[1] = S. cerevisiae deletion strains, locus YAL013W, strain DEP1, stronger effect = lower value
[2] = S. cerevisiae deletion strains, locus YBR229C, strain ROT2, stronger effect = lower value
[3] = S. cerevisiae deletion strains, locus YDL101C, strain DUN1, stronger effect = lower value
[4] = S. cerevisiae deletion strains, locus YDR150W, strain NUM1, stronger effect = lower value
[5] = S. cerevisiae deletion strains, locus YEL061C, strain CIN8, stronger effect = lower value
[6] = S. cerevisiae deletion strains, locus YGR078C, strain PAC10, stronger effect = lower value
[7] = S. cerevisiae deletion strains, locus YHR030C, strain SLT2, stronger effect = lower value
[8] = S. cerevisiae deletion strains, locus YHR087W, strain rtc3, stronger effect = lower value
[9] = S. cerevisiae deletion strains, locus YJR043C, strain POL32, stronger effect = lower value
[10] = S. cerevisiae deletion strains, locus YJR075W, strain HOC1, stronger effect = lower value
[11] = S. cerevisiae deletion strains, locus YLR039C, strain RIC1, stronger effect = lower value
[12] = S. cerevisiae deletion strains, locus YLR058C, strain SHM2 (second series), stronger effect = lower value
[13] = S. cerevisiae deletion strains, locus YLR085C, strain ARP6, stronger effect = lower value
[14] = S. cerevisiae deletion strains, locus YLR262C, strain YPT6, stronger effect = lower value
[15] = S. cerevisiae deletion strains, locus YML094W, strain GIM5, stronger effect = lower value
[16] = S. cerevisiae deletion strains, locus YMR219W, strain ESC1, stronger effect = lower value
[17] = S. cerevisiae deletion strains, locus YMR263W, strain SAP30, stronger effect = lower value
[18] = S. cerevisiae deletion strains, locus YNL153C, strain GIM3, stronger effect = lower value
[19] = S. cerevisiae deletion strains, locus YNL298W, strain CLA4 (second series), stronger effect = lower value
[20] = S. cerevisiae deletion strains, locus YNL322C, strain KRE1, stronger effect = lower value
[21] = S. cerevisiae deletion strains, locus YNR030W, strain Alg12, stronger effect = lower value
[22] = S. cerevisiae deletion strains, locus YPL055C, strain LGE1, stronger effect = lower value
[23] = S. cerevisiae deletion strains, locus YPL241C, strain CIN2, stronger effect = lower value
[24] = S. cerevisiae deletion strains, locus YPR135W, strain CTF4, stronger effect = lower value
[25] = S. cerevisiae strains, strain wild type, stronger effect = lower value
[26] = S. cerevisiae deletion strains, locus YJL187C, strain SWE1, stronger effect = lower value

Measured: normalized growth

COC(=O)c1ccc(C(=O)OC)nc1
inactive: [1] 1 | [2] 0.994 | [3] 0.977 | [4] 0.976 | [5] 0.999 | [6] 0.997 | [7] 0.982 | [8] 0.995 | [9] 1 | [10] 0.993 | [11] 0.973 | [12] 1 | [13] 1.01 | [14] 0.984 | [15] 0.942 | [16] 0.998 | [17] 1.02 | S. cerevisiae deletion strains, locus YNL128W, strain TEP1, stronger effect = lower value 0.987 | [18] 1 | [19] 1 | [20] 0.992 | [21] 0.998 | [22] 0.991 | [23] 0.949 | [24] 0.967 | [25] 0.989

CC/C(=N/Oc1ccc(C(F)(F)F)cn1)c1ccc(-c2ccccc2F)cc1
inactive: [1] 1.01 | [2] 1.01 | [3] 0.995 | [4] 0.981 | [5] 0.992 | [6] 1.01 | [7] 1.12 | [8] 1.02 | [26] 0.999 | [9] 0.987 | [10] 0.991 | [11] 1.03 | [12] 0.999 | [13] 1.04 | [14] 1.03 | [15] 1.01 | [16] 1 | [17] 0.996 | [18] 1 | [19] 1.05 | [20] 0.986 | [21] 1.02 | S. cerevisiae deletion strains, locus YOL006C, strain TOP1, stronger effect = lower value 1.06 | [22] 0.984 | [23] 1.01 | [24] 1.05 | [25] 1.02

COC(=O)c1ccc(-c2ccccc2F)cc1
inactive: [1] 0.984 | [2] 0.982 | [3] 0.987 | S. cerevisiae deletion strains, locus YDL134C, strain PPH21, stronger effect = lower value 0.974 | [4] 0.971 | [5] 0.927 | [6] 0.962 | [8] 0.968 | [26] 0.961 | [9] 0.94 | [10] 0.893 | [11] 0.796 | [12] 0.99 | [14] 0.929 | [15] 0.958 | [16] 0.991 | [17] 0.971 | [18] 0.968 | [19] 0.897 | [20] 0.999 | [21] 0.957 | [22] 0.917 | [23] 0.89 | [24] 0.786
active: [7] 0.681 | S. cerevisiae deletion strains, locus YKL190W, strain CNB1, stronger effect = lower value 0.857 | [13] 0.696 | [25] 0.901
